Assay results published in PubChem BioAssay (NCATS).
Inconclusive results are not listed. Unmarked numbers belong to inactive results. Active and inactive are the calls of the source. The call rests on the fitted dose curve; in most records, active means well fitted cell-killing curve with a large enough effect; inconclusive means small, poorly fitted or top-dose-only effect, or effect the other way; inactive means no such curve, though single readings can be large or run the other way.

Experiment: Quantitative High-Throughput drug screen in 47 multiple myeloma cell lines against the NCATS MIPE library collection: XG1_PLB cell viability assay (AID 1919866); further: nearly all actives have a fitted effect of over 35% in size
Conditions: CellTiter-Glo ATP, 48 h; series mostly up to 45.8 µM; viability: at the top concentration
From the text: PI: Beverly A. Mock Ph.D.
Laboratory of Cancer Biology and Genetics,
Center for Cancer Research, National Cancer Institute,
National Institute of Health, Bethesda, Maryland
Drug resistance and disease progression are common in multiple myeloma (MM) patients, underscoring the need for new therapeutic combinations. […] We hypothesized that effective combinations would reduce MYC expression and enhance p16 activity. […] These preclinical data identify potentially useful drug combinations for evaluation in drug-resistant MM and reveal potential mechanisms of combined drug sensitivity.
Described herein is the primary MIPE qHTS used to cherrypick compounds. Validated compounds were then further tested for potential synergistic activiy.
[1] Peat TJ, Gaikwad SM, Dubois W, Gyabaah-Kessie N, Zhang S, Gorjifard S, Phyo Z, Andres M, Hughitt VK, Simpson RM, Miller MA, Girvin AT, Taylor A, Williams D, D'Antonio N, Zhang Y, Rajagopalan A, Flietner E, Wilson K, Zhang X, Shinn P, Klumpp-Thomas C, McKnight C, Itkin Z, Chen L, Kazandijian D, Zhang J, Michalowski AM, Simmons JK, Keats J, Thomas CJ, Mock BA. Drug combinations identified by high-throughput screening promote cell cycle transition and upregulate Smad pathways in myeloma. Cancer Lett. 2023 Aug 1;568:216284. doi: 10.1016/j.canlet.2023.216284. Epub 2023 Jun 24. PMID: 37356470; PMCID: PMC10408729.
SEQUENCE No. (e.g., 1, 2, 3, etc.); […] (e.g., Cells, Incubation, Reagent, etc.); VALUE and DESCRIPTION.
1; Cells; 5 uL; white, solid bottom 1536-well Greiner assay plate.
2; Compounds; 23 nL; Kalypsis pin tool (Wako USA) equipped with a 1536-well pin head to transfer to the assay plates.
3; Incubation; 48 hours; 37C incubation.
4; Reagent;5uL; CellTiter Glo (Promega).
5; Detector; 425V; Luminescence; Viewlux PerkinElmer.
NOTES (numbers refer to Sequence numbers above)
1. The cell-based screening methods employed in this study were like those previously published. Briefly, the corresponding myeloma cell lines were screened in 1,536-well plates with 500 cells, 5-uL per well for inhibition of cell viability (assessed by measuring ATP levels with CellTiterGlo).
2. NCATS MIPE 4.0 library of approved and investigational drugs were added using the Kalypsis pin tool. Wells treated with DMSO only for 100% viability and media only for 0% viability were used as controls.
3. The assay plates were covered and incubated for 48 hours in a 37C, 5% CO2 incubator with controlled humidity.
4. After 48 hours, CellTilter-GloTM luminescent substrate mix (Promega) reagent was added to the assay plate and plates we incubated for 5 min at room temperature.
5. Signal was measured as median relative luminescence units on a ViewLux (PerkinElmer) multiplate reader.
[1] Heske CM, Davis MI, Baumgart JT, Wilson K, Gormally MV, Chen L, Zhang X, Ceribelli M, Duveau DY, Guha R, Ferrer M, Arnaldez FI, Ji J, Tran HL, Zhang Y, Mendoza A, Helman LJ, Thomas CJ. Matrix Screen Identifies Synergistic Combination of PARP Inhibitors and Nicotinamide Phosphoribosyltransferase (NAMPT) Inhibitors in Ewing Sarcoma. Clin Cancer Res. 2017 Dec 1;23(23):7301-7311. doi: 10.1158/1078-0432.CCR-17-1121. Epub 2017 Sep 12. PMID: 28899971; PMCID: PMC6636827.
Potency means the concentration at half of the fitted maximal effect.

Structure (SMILES)	Potency	viability [%]
C[C@](O)(CS(=O)(=O)c1ccc(F)cc1)C(=O)Nc1ccc(C#N)c(C(F)(F)F)c1	0.418 µM (active)	–
C[C@]12CC[C@@H]3c4ccc(OC(=O)N(CCCl)CCCl)cc4CC[C@H]3[C@@H]1CC[C@@H]2OP(=O)(O)O	–	119
O=P1(N(CCCl)CCCl)NCCCO1 (stereo not given)	14.8 µM (active)	–
O=C(O)CCCc1ccc(N(CCCl)CCCl)cc1	16.6 µM (active)	–
CN1C(=O)COc2c(C(=O)NC3CN4CCC3CC4)cc(Cl)cc21 (stereo not given)	–	113
C[C@]12CC[C@H]3[C@@H](CC[C@@]45O[C@H]4C(O)=C(C#N)C[C@]35C)[C@H]1CC[C@H]2O	–	105
CN1C(=O)CCS(=O)(=O)C1c1ccc(Cl)cc1 (stereo not given)	16.6 µM (active)	–
CC(C)C[C@H](CN)CC(=O)O	–	121
CC(C)c1cccc(C(C)C)c1O	–	131
CCC1(c2ccc(N)cc2)CCC(=O)NC1=O (stereo not given)	–	112
